# Screens (PubChem)
# MEKK3 PB1 HTS: modulators of MEKK3-MEK5 PB1 binding, primary screen, biochemical, wildtype MEKK3, multiplex bead flow cytometry, Alexa488-MEK5 | bead-based flow cytometry, Alexa488-MEK5 binding to MEKK3; actives lie on both sides; 0 = blocked by unlabeled MEK5, 100 = vehicle | binding response (% of control), % at 10 µM | 1.4% of 290,000 active | AID 1529, 2009;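 active means binding response more than 3 SD above or below the average of its plate-row segment, actives on both sides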;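 further: Alexa488 bead fluorescence after subtracting the streptavidin-only scavenger bead signal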
# MEKK2 mut-MEK5: MEK5 binding signal on mutant MEKK2 PB1, primary screen, biochemical, multiplex bead flow cytometry, Alexa488-MEK5; Alexa488-MEK5 binding to MEKK2 mutant; 0.35% of 290,000 active; percent response, % at 10 µM; in the data active means percent response above about 24%, passing the limit was not always enough
# UBC13 inh: UBC13 polyubiquitin chain formation inhibitors, primary screen, biochemical, TR-FRET, uHTS; Ubiquitin-conjugating enzyme E2 N (Homo sapiens), P61088; inhibition, % at 20 µM; 0.47% of 330,000 active; AID 485273, 2010; in the data active means inhibition above about 45%, passing the limit was not always enough
# ATG4B inhibitor: ATG4B protease inhibitors, primary screen, biochemical, fluorescence, uHTS | ATG4B cleavage of LC3-PLA2, NBD-HPC fluorescence, 1 h | inhibition, % at 8.33 µM | 0.51% of 340,000 active | AID 504462, 2011; in the data active means inhibition above about 40%
# PREPL inh: PREPL enzyme inhibitors, primary screen, biochemical, fluorescence polarization | 0.68% of 320,000 active | Prolyl endopeptidase-like (Homo sapiens), Q4J6C6 | recombinant PREPL, fluorescence polarization activity-based probe | inhibition, % at 5.96 µM; in the data active means inhibition above about 43%
# Target sequence (Q4J6C6 whole entry, looked up): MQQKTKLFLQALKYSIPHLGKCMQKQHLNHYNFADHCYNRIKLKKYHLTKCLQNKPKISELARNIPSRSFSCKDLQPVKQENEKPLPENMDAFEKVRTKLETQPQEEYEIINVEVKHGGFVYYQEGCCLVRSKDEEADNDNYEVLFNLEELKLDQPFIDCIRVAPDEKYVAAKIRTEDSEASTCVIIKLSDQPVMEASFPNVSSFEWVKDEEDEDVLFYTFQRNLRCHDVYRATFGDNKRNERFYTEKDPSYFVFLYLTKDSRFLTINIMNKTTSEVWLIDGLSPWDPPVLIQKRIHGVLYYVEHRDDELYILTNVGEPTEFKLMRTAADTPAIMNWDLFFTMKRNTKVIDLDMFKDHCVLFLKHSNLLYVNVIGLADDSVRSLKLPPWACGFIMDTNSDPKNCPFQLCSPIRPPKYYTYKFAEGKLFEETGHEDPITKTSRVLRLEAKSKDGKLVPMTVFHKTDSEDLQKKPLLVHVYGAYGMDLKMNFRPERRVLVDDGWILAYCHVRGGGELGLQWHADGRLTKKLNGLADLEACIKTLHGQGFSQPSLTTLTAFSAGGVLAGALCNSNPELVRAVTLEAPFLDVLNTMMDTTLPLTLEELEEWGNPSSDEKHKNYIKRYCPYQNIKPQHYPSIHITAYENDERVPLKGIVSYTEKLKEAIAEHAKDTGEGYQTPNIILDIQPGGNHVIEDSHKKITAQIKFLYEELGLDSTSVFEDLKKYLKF
# MEKK2wt PB1 HTS: modulators of MEK5 binding to wildtype MEKK2, primary screen, biochemical, multiplex bead flow cytometry, Alexa488-MEK5 | 1.1% of 290,000 active | binding response (% of control), % at 10 µM | AID 1531, 2009 | Mitogen-activated protein kinase kinase kinase 2 (Homo sapiens), Q9Y2U5 | Alexa488-MEK5 binding to MEKK2 WT; actives lie on both sides; in the data active means binding response below about 67% or above about 130%
# MEKK2wt confirm: modulators of MEK5 binding to wildtype MEKK2, confirmation, biochemical, single concentration, multiplex bead flow cytometry; shares compounds with MEKK3 PB1 HTS; Alexa488-MEK5 binding to MEKK2 WT; actives lie on both sides; binding response (% of control), % at 10 µM; 2.4% of 5,900 active; in the data active means binding response below about 16% or above about 210%; inactive means in between
# MEKK2mut confirm: mutant MEKK2 PB1-MEK5 binding signal retest – biochemical, single concentration, multiplex bead flow cytometry, confirmation; AID 1893, 2009; percent response, % at 10 µM; Alexa488-MEK5 binding to MEKK2 mutant; 2% of 5,900 active; shares compounds with MEKK3 PB1 HTS; in the data active means percent response mostly above about 71%, no sharp cut-off; inactive means mostly below about 38%;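 further: higher means compound restores mutant binding toward wildtype level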
# MEKK3-MEK5 inh: MEKK3 wild-type PB1 binding to MEK5, inhibitors, confirmation, biochemical, bead multiplex flow cytometry, single concentration, wildtype; Alexa488-MEK5 binding to MEKK3; active compounds read low; 1.8% of 5,900 active; AID 1894, 2009; binding response (% of control), % at 10 µM; shares compounds with MEKK3 PB1 HTS;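 active means binding response below 72% of control, or above a set upper limit, though filed actives all read lower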;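 further: lower values mean stronger disruption of MEK5 binding to MEKK3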
# A number is an active result; – = inactive; · = no result given; [ ] = remark or other dose. Hits are enriched below; roughly 3.1% of the tested compounds scored in any of these assays.
SMILES,MEKK3 PB1 HTS,MEKK2 mut-MEK5,UBC13 inh,ATG4B inhibitor,PREPL inh,MEKK2wt PB1 HTS,MEKK2wt confirm,MEKK2mut confirm,MEKK3-MEK5 inh
COc1ccc(C(=O)Cn2nc(CNc3ccc(Br)cc3)[n+]3c2CCCCC3)cc1,–,–,–,–,–,150.0,–,–,–
COc1cc2c(cc1NC(=O)Nc1ccccc1)oc1ccccc12,–,–,–,–,–,140.0,–,–,–
Cn1c(C(=O)N2CCN(C(=O)c3ccco3)CC2)cc2c(=O)n3ccccc3nc21,138,–,–,–,–,–,–,–,–
COc1c(C)cc(Br)cc1C(=O)NC(=S)NCc1ccco1,–,–,–,–,–,–,·,·,·
Cc1cccc(C)c1NC(=O)CCn1cnc2ccccc2c1=O,1.0[inhibitor],–,–,–,–,-2.0[inhibitor],–,–,–
CN1CCN(C(=O)CCN2C(=O)/C(=C\c3ccccc3F)SC2=S)CC1,–,–,–,–,–,–,·,·,·
CCNC(=O)N(C)C[C@H]1N[C@@](Cc2ccccc2)(C(=O)OC)[C@H]2C(=O)N(C)C(=O)[C@@H]12,·,·,–,–,–,·,·,·,·
CCCCN(C)CCNC(=O)CCn1nc(-c2ccc(Cl)cc2)ccc1=O,–,–,–,–,–,–,·,·,·
O=C(NC1CCCC1)c1ccc(S(=O)(=O)N2CCOCC2)cc1,131,–,–,–,–,–,–,–,–
O=C(Nc1ccc(C(F)(F)F)cc1[N+](=O)[O-])O[C@H]1[C@H](Cc2ccccc2)NS(=O)(=O)[C@H]2C[C@@H]3C=C[C@]12O3,·,·,–,–,–,·,·,·,·
COC(=O)C(CC(C)C)NC(=O)c1cccs1 (stereo unspecified),129,–,–,–,–,–,–,–,–
Cc1ccccc1-c1nn(-c2ccc(F)cc2F)cc1CNCCCN(C)C,–,–,–,–,–,140,–,–,–
Cc1c(Br)c(C(F)(F)F)nn1CC(=O)NCc1ccccc1,132,–,–,–,–,–,–,–,–
COCCCN(C(=O)CSc1nc2ccccc2c(=O)n1C)c1c(N)n(Cc2ccccc2)c(=O)[nH]c1=O,·,·,·,–,·,·,·,·,·
COc1ccc(OCC(=O)C2CC2)c(C#N)c1,–,–,–,–,–,–,·,·,·
C/C(=N\NC(=O)CSCc1ccccc1Br)c1cccc([N+](=O)[O-])c1,–,–,–,–,–,–,·,·,·
CCN(CC)C(=O)CSc1nnc(NC(=O)CCc2ccccc2)s1,156,–,–,–,–,–,–,–,–
O=S(=O)(c1cccc(F)c1)N1CCN(Cc2ccc3c(c2)OCO3)CC1,58[inhibitor],–,–,–,–,–,–,–,–
CS(=O)(=O)Nc1cccc(C(=O)OCCCOc2ccc(F)cc2)c1,64[inhibitor],–,–,–,–,31[inhibitor],–,–,–
O=C(CN1CC(c2ccccc2)CC1=O)N/N=C/c1cc(Br)ccc1O (stereo unspecified),141,–,–,–,–,–,–,–,–
Cc1cnc(C(=O)Nc2ccccc2F)cn1,2.0[inhibitor],–,–,–,–,1.0[inhibitor],–,–,–
Cc1nn2c(N3CCCC3)c3c(nc2c1-c1ccccc1)CCC3,37.0[inhibitor],–,–,–,–,30.0[inhibitor],–,–,–
COc1ccccc1C(=O)Nc1ccc(S(=O)(=O)Nc2cnc3ccccc3n2)cc1,–,–,–,–,–,–,·,·,·
CC(=O)Nc1ccc(S(=O)(=O)NCCC(=O)NCc2ccncc2)cc1,·,·,–,–,–,·,·,·,·
COCCN(C(=O)c1cccc(OC)c1)c1nnc(-c2ccncc2)s1,–,–,–,–,–,–,·,·,·
SMILES,MEKK3 PB1 HTS,MEKK2 mut-MEK5,UBC13 inh,ATG4B inhibitor,PREPL inh,MEKK2wt PB1 HTS,MEKK2wt confirm,MEKK2mut confirm,MEKK3-MEK5 inh
CNC(=O)CCc1[nH]c2ccccc2c1Sc1ccccc1,160,–,–,–,–,–,–,–,–
Cc1n[nH]c(C)c1S(=O)(=O)N1CCCC(C(=O)O)C1 (stereo unspecified),·,·,–,–,–,·,·,·,·
CCc1noc(C)c1C(=O)Nc1ccc(Cl)c(S(=O)(=O)N2CCCCC2)c1,·,·,–,–,–,·,·,·,·
CC(=O)c1ccc(S(=O)(=O)NC2CC(=O)N(c3ccc(Cl)cc3)C2)cc1 (stereo unspecified),·,·,–,–,–,·,·,·,·
O=C(Cc1ccc(NC(=O)C2CCN(C(=O)C3CCCCC3)CC2)cc1)Nc1cccc(C(=O)N2CCCCC2)c1,·,·,·,–,·,·,·,·,·
CCOC(=O)c1cn(Cc2ccccc2)nn1,131,–,–,–,–,–,–,–,–
O=C(CN(Cc1ccc(F)cc1)C(=O)c1ccco1)NCc1ccc(F)cc1,0.0[inhibitor],–,–,–,–,0.0[inhibitor],–,–,–
CC(=O)Nc1ccc(S(=O)(=O)NCCNc2ccccc2[N+](=O)[O-])cc1,128,–,–,–,–,–,–,–,–
Cc1c2cnn(CC(=O)NC3CCCC3)c(=O)c2c(C)n1Cc1ccccc1,–,–,–,–,–,–,·,·,·
NC(=O)c1cc([N+](=O)[O-])ccc1NCc1cnccn1,·,·,–,–,–,·,·,·,·
O=[N+]([O-])c1cc(/C=N/Nc2nc3ccccc3[nH]2)c(O)cc1O,132,–,·,–,–,–,–,–,–
CN1CCN(c2ccc(C(F)(F)F)cc2NC(=O)c2ccco2)CC1,–,–,–,–,–,–,·,·,·
CN(C)CCCN(C(=O)c1ccco1)c1nc2c(F)cccc2s1,62[inhibitor],68,–,–,–,–,–,–,–
CC(C)CCNC(=O)C(c1cccnc1)N(CCc1ccccc1)C(=O)Cn1nnc2ccccc21 (stereo unspecified),–,–,–,–,–,–,·,·,·
Cc1nn(CCO)c2c1C(=O)CCC2,128.0,–,–,–,–,–,–,–,–
CN(Cc1ccccc1)C(=O)c1cccc(NC(=O)Cc2ccc(NC(=O)C3CCCN(C(=O)C4CCC4)C3)cc2)c1 (stereo unspecified),·,·,·,–,·,·,·,·,·
